Screening results as filed in PubChem BioAssay.
IL-1B inflam inh: qHTS for Inhibitors of Inflammasome Signaling: IL-1-beta AlphaLISA Primary Screen; THP-1 LPS/ATP IL-1B secretion, AlphaLISA, 16 h; stronger effect = lower value; activity change, % at 57.5 µM; hit rate 4.7% among 360,000; AID 743279, 2014; in the data active = activity change below about -50%; inconclusive = mostly about -30% to -49%; note: % is set by controls: 0 for no effect and ±100 for the full control effect
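THP-1 cells pretreated 1 hr with compounds (up to 57.5 uM final), then stimulated with LPS (250 ng/mL final) plus ATP (1.25 mM final); secreted IL-1B measured by AlphaLISA after 16 hr, decreased signal indicating inhibition.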
Vif-A3F inh: qHTS for Inhibitors of Vif-A3F Interactions: qHTS. HeLa A3F-eYFP + Vif (tagged APOBEC3F with the HIV-1 protein that degrades it), YFP fluorescence increase. Potency, µM (doses to about 46.1 µM), for the others: top-dose activity, negative = active. hit rate 0.2% among 390,000; note: potency is the fitted concentration of half-maximal effect; % of control where 0% means no effect; nearly all actives have a fitted effect of over 65% in size
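HeLa cells stably expressing A3F-eYFP plus Vif, plated and incubated overnight at 37 deg C, then exposed to compounds overnight at 37 deg C. Blocked degradation read as raised yellow fluorescence (Ex 488/Em 500-530).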
Vif-A3G inh: qHTS for Inhibitors of Vif-A3G Interactions: qHTS | hit rate 0.076% among 410,000 | DNA dC->dU-editing enzyme APOBEC-3G (Homo sapiens), Q9HC16 | Potency, µM (series often up to 46.1 µM), inactives show at the highest dose activity, negative = active, actives largely listed as inhibitors | HeLa A3G-eYFP + Vif (tagged APOBEC3G with the HIV-1 protein that degrades it), YFP fluorescence, overnight; note: potency is the fitted concentration of half-maximal effect; % is set by controls: 0 for no effect and ±100 for the full control effect; nearly all actives have a fitted effect of over 60% in size
Target sequence (Q9HC16 whole entry, looked up): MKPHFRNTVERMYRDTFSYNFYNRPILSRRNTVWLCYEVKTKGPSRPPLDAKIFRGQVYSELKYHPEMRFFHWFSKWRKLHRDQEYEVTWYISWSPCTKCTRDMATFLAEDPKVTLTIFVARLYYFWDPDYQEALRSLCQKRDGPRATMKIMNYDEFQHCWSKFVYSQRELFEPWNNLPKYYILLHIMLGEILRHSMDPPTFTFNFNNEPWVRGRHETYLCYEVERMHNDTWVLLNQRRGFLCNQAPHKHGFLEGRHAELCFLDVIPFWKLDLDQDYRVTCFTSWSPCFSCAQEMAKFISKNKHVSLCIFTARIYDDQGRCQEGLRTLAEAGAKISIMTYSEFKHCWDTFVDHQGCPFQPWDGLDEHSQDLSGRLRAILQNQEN
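HeLa cells stably expressing Vif and C-terminally eYFP-tagged A3G, seeded overnight at 37 deg C, then exposed to compound by pintool overnight at 37 deg C. Rise in yellow fluorescence (Ex 488/Em 500-530, Acumen) marks blocked Vif-driven A3G degradation.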
Giardia kill: Small Molecules that selectively kill Giardia lamblia: qHTS. Giardia lamblia trophozoite viability. activity change, % at 7.66 µM, hits read low. AID 540267, 2011. hit rate 0.15% among 340,000; in the data active = activity change below about -80%; inconclusive = between about -30% and that limit;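 note: parasites exposed to compound for two days anaerobically before the ATP read; % is set by controls: 0 for no effect and ±100 for the full control effect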
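Trophozoite viability was measured as ATP-dependent luminescence, read 15-30 min after reagent addition. Before that, parasites at 100 cells/well were exposed to compounds for 48 h, anaerobically, at 37 deg C.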
SW480 rereplic: A quantitative high throughput screen for small molecules that induce DNA re-replication in SW480 colon adenocarcinoma cells; SW480 DNA re-replication, Hoechst DNA content imaging, 48 h; Potency, µM (series often up to 46.1 µM), without a hit: at the highest dose re-replication activation, actives largely listed as activators; hit rate 1.8% among 340,000; AID 624297, 2012; note: potency is the fitted concentration of half-maximal effect; % of control where 0% means no effect; nearly all actives have a fitted effect of over 55% in size
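Cells (250 per well) received 23 nL compound or DMSO by pin tool and were kept 48 hr at 37 C, 5% CO2. Nuclei were then stained with Hoechst for 40 min and scanned for DNA content.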
MCF10A rereplic: A quantitative high throughput screen for small molecules that induce DNA re-replication in MCF 10a normal breast cells. Potency, µM (top dose mostly 46.1 µM), without a hit: at the highest dose activity, positive = re-replication, hits mostly activators. hit rate 2.9% among 350,000. MCF 10A DNA re-replication, Hoechst nuclear intensity, 48 h; note: potency is the fitted concentration of half-maximal effect; % of control where 0% means no effect; nearly all actives have a fitted effect of over 50% in size
An asterisk follows results filed as active; [ ] = another dose, or the depositor's remark. An excerpt weighted towards active compounds, which were near 6.9% of everything screened. Unless noted, calls come from the whole dose curve; as a rule, active = well fitted curve in the direction sought with a large enough effect; inconclusive = small, poorly fitted or top-dose-only effect, or another doubt; inactive = no such curve, though single readings can be large; an effect the other way counts as inactive or inconclusive.

Screening COc1ccccc1C1CCN(C(=O)c2cccs2)CC1 returned IL-1B inflam inh -53*, Vif-A3F inh 2%, Vif-A3G inh -1%, Giardia kill 4, SW480 rereplic -9%[9.22 µM] and MCF10A rereplic -2%.
`O=C(Nc1cc(Cl)ncn1)c1ccccc1` gave IL-1B inflam inh -63*, Vif-A3F inh 5%, Vif-A3G inh 0%, Giardia kill -9, SW480 rereplic 26% and MCF10A rereplic 47%.
Cn1cc(C(=O)N/N=C/C=C/c2ccccc2)ccc1=O was read as IL-1B inflam inh 21, Vif-A3F inh 1%, Vif-A3G inh 4%, Giardia kill -2, SW480 rereplic 0% and MCF10A rereplic -4%.
For CSc1nc(C)c2c(n1)N(c1ccc(F)cc1)CC2 the results were IL-1B inflam inh -13, Vif-A3F inh -8%, Vif-A3G inh 0%, Giardia kill -15, SW480 rereplic -6% and MCF10A rereplic 13%.
For COCCc1nn2c(=O)cc(COC(=O)COc3ccccc3C)nc2s1 the results were Vif-A3F inh 0% and Vif-A3G inh 3%.
Screening CS(=O)(=O)c1ncc(Cl)c(C(=O)Nc2ccc3ccccc3c2)n1 returned IL-1B inflam inh -99*, Vif-A3F inh -13%, Vif-A3G inh -26%, Giardia kill -16, SW480 rereplic 1.2µM* and MCF10A rereplic inconclusive.
For CCOC(=O)C1=C(C)N(C[C@@H]2CC[C@@H](Cc3ccc4cc(OC)ccc4c3)O2)C(=O)NC1c1ccc(OC)cc1 (some centres undefined) the results were IL-1B inflam inh 0, Vif-A3F inh -6%, Vif-A3G inh 5%, Giardia kill 2, SW480 rereplic inconclusive and MCF10A rereplic 4.1µM*.
Cc1ccc2nc(-c3ccc(SCC(=O)Nc4nnc(C)s4)nc3)[nH]c2c1 was read as IL-1B inflam inh -95*, Vif-A3F inh 16%, Vif-A3G inh -9%, Giardia kill -7, SW480 rereplic inconclusive and MCF10A rereplic 18µM*.
`CN1CCOc2cc(S(=O)(=O)N3CCN(c4nc(-c5cccs5)nc5ccccc45)CC3)ccc21` gave Giardia kill 1.
O=C(CSc1ncnc2nc[nH]c12)N1CCOCC1 was read as IL-1B inflam inh 14, Vif-A3F inh 1%, Vif-A3G inh -2%, Giardia kill -3, SW480 rereplic 18µM* and MCF10A rereplic 8.2µM*.
For CCOC(=O)c1oc2ccccc2c1CN1CC(C)OC(C)C1 (centres undefined) the results were IL-1B inflam inh 48, Vif-A3F inh -13%, Vif-A3G inh -7%, Giardia kill 12, SW480 rereplic 1% and MCF10A rereplic 0%.
COc1ccc(O)c(/C=N/NC(=S)Nc2cccc(S(=O)(=O)N(C)C)c2)c1 was read as IL-1B inflam inh -63*, Vif-A3F inh 0%, Vif-A3G inh -23%, Giardia kill -3, SW480 rereplic inconclusive and MCF10A rereplic 15µM*.
CSc1ccc(-c2nc3cnccn3c2Nc2ccc3c(c2)OCO3)cc1 was read as IL-1B inflam inh 86, Vif-A3F inh 5%, Vif-A3G inh -21%, Giardia kill 8, SW480 rereplic 7% and MCF10A rereplic 5.8µM*.
For O=C1c2cccc3c([N+](=O)[O-])ccc(c23)C(=O)N1O the results were IL-1B inflam inh -2, Vif-A3F inh 5µM*, Vif-A3G inh 11µM*, Giardia kill -24, SW480 rereplic inconclusive and MCF10A rereplic 21µM*.
For CN(C)CCC1Sc2ccccc2Oc2ccccc21 (centres undefined) the results were IL-1B inflam inh -21, Vif-A3F inh 4%, Vif-A3G inh 2%, Giardia kill 22, SW480 rereplic 2% and MCF10A rereplic 2%.
Screening Cc1ccc(N2CCN(C(=O)c3cnn(-c4ccc(F)cc4F)c3C3CCN(C(=O)OC(C)(C)C)CC3)CC2)c(C)c1 returned Vif-A3F inh -1% and Vif-A3G inh 1%.
COc1cc(/C=C/CN2CCC(C(=O)NC(c3ccc(F)cc3)c3ccc4ccccc4n3)CC2)ccc1OC(C)=O (centres undefined) was read as IL-1B inflam inh -62* and Vif-A3G inh -24%.
For Cc1c(Cl)cccc1NC(=O)Nc1nnc(N2CCCCCC2)s1 the results were Vif-A3F inh 1% and Vif-A3G inh -5%.
`COc1ccc(CNc2nc(-c3ccco3)nn2S(=O)(=O)c2ccc3ccccc3c2)cc1OC` gave Vif-A3F inh -21% and Vif-A3G inh 0%.
`Fc1ccccc1/C=N/NC(=S)Nc1ccc(Cl)cc1Cl` gave IL-1B inflam inh 43, Vif-A3F inh -13%, Vif-A3G inh inconclusive, Giardia kill -7, SW480 rereplic 3.3µM* and MCF10A rereplic inconclusive.
Screening C[N+](C)(C)CC(=O)N/N=C/c1c2ccccc2cc2ccccc12 returned IL-1B inflam inh -9, Vif-A3F inh -13%, Vif-A3G inh 2%, Giardia kill 8, SW480 rereplic 30% and MCF10A rereplic 18µM*.
Cc1ccc(C(=O)Nc2nnc(SCc3cc(=O)n4ccc(C)cc4n3)s2)cc1 was read as Vif-A3F inh 6% and Vif-A3G inh 1%.
O=C(O)c1ccc(/C=N/NC(=S)NC2CCCCC2)cc1 was read as IL-1B inflam inh 73, Vif-A3F inh 1%, Vif-A3G inh 0%, Giardia kill -13, SW480 rereplic -1% and MCF10A rereplic 2%.
Screening Cc1ccccc1NC(=S)NCc1ccco1 returned IL-1B inflam inh -2, Vif-A3F inh 3%, Vif-A3G inh -1%, Giardia kill -8, SW480 rereplic -1% and MCF10A rereplic 15%.
COc1ccccc1NS(=O)(=O)c1cc([N+](=O)[O-])ccc1N/N=C/c1c[nH]c2ccccc12 was read as IL-1B inflam inh -81*, Vif-A3F inh 11µM*, Vif-A3G inh 11µM*, Giardia kill 4, SW480 rereplic inconclusive and MCF10A rereplic 8.2µM*.
For COc1ccc(-c2ccccc2[C@H]2[C@@H]3C=CC[C@@H](C)[C@@H]3C(=O)N2Cc2ccccc2)cc1 the results were IL-1B inflam inh -10, Vif-A3F inh -1%, Vif-A3G inh -6%, Giardia kill 17, SW480 rereplic inconclusive and MCF10A rereplic 23µM*.
C=C1C=C(C(F)F)n2ncc(C(=O)N3CCCCC3)c2N1 was read as Vif-A3G inh 1%.
Cc1ccc(NC(=O)Cn2cc(S(=O)(=O)N3CCN(c4ccccc4F)CC3)c3ccccc3c2=O)cc1F was read as Vif-A3F inh 0% and Vif-A3G inh -4%.
